# This is one part of a sample in which the strongest signals are shown more often than they occur.
# B1: PGP3 (Chlamydia trachomatis), P0CE18 (protein)
# chain: MGNSGFYLYNTQNCVFADNIKVGQMTEPLKDQQIILGTTSTPVAAKMTASDGISLTVSNNPSTNASITIGLDAEKAYQLILEKLGDQILGGIADTIVDSTVQDILDKITTDPSLGLLKAFNNFPITNKIQCNGLFTPRNIETLLGGTEIGKFTVTPKSSGSMFLVSADIIASRMEGGVVLALVREGDSKPYAISYGYSSGVPNLCSLRTRIINTGLTPTTYSLRVGGLESGVVWVNALSNGNDILGITNTSNVSFLEVIPQTNA
# What was measured:
# Assay in all cases: glycan array binding signal (z-score within array); higher = stronger binding
# Settings in all cases: glycan notation: IUPAC condensed, linker removed
# [1] = target: Fuc(a1-2)Gal(b1-3)GlcNAc(b1-3)[Gal(b1-4)GlcNAc(b1-6)]Gal(b1-4)Glc
# Summary of the method: (§1)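 The Consortium for Functional Glycomics database supplied 3228 glycan arrays, of which those lacking an available protein sequence were dropped. The binding signal, a within-array Z-score, was averaged across arrays of the same protein sequence and across linkers. Negative scores can be read as non-binding.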
# [2] = target: Fuc(a1-2)Gal(b1-3)[Fuc(a1-4)]GlcNAc(b1-3)[Fuc(a1-3)[Gal(b1-4)]GlcNAc(b1-6)]Gal(b1-4)Glc
# Summary of the method: as §1
# [3] = target: Fuc(a1-2)Gal(b1-4)GlcNAc(b1-2)Man(a1-3)[Fuc(a1-2)Gal(b1-4)GlcNAc(b1-2)Man(a1-6)]Man(b1-4)GlcNAc(b1-4)GlcNAc
# Summary of the method: as §1
# [4] = target: Fuc(a1-2)Gal(b1-4)GlcNAc(b1-2)[Fuc(a1-2)Gal(b1-4)GlcNAc(b1-4)]Man(a1-3)[Fuc(a1-2)Gal(b1-4)GlcNAc(b1-2)Man(a1-6)]Man(b1-4)GlcNAc(b1-4)GlcNAc
# Summary of the method: as §1
# [5] = target: Fuc(a1-2)[Gal(a1-3)]Gal(b1-3)GlcNAc(b1-2)Man(a1-3)[Fuc(a1-2)[Gal(a1-3)]Gal(b1-3)GlcNAc(b1-2)Man(a1-6)]Man(b1-4)GlcNAc(b1-4)GlcNAc
# Summary of the method: as §1
# [6] = target: Fuc(a1-2)[Gal(a1-3)]Gal(b1-3)GlcNAc(b1-2)Man(a1-3)[Fuc(a1-2)[Gal(a1-3)]Gal(b1-3)GlcNAc(b1-2)Man(a1-6)]Man(b1-4)GlcNAc(b1-4)[Fuc(a1-6)]GlcNAc
# Summary of the method: as §1
# [7] = target: Fuc(a1-2)[Gal(a1-3)]Gal(b1-4)GlcNAc
# Summary of the method: as §1
# [8] = target: Fuc(a1-2)[Gal(a1-4)]Gal(b1-4)GlcNAc
# Summary of the method: as §1
# [9] = target: Fuc(a1-2)[GalNAc(a1-3)]Gal(b1-3)GlcNAc
# Summary of the method: as §1
# [10] = target: Fuc(a1-2)[GalNAc(a1-3)]Gal(b1-3)GlcNAc(b1-3)GalNAc
# Summary of the method: as §1
# [11] = target: Fuc(a1-2)[GalNAc(a1-3)]Gal(b1-4)GlcNAc(b1-3)Gal(b1-4)GlcNAc
# Summary of the method: as §1
# [12] = target: Fuc(a1-3)[Gal(b1-4)]GlcNAc(b1-2)Man(a1-3)[Fuc(a1-3)[Gal(b1-4)]GlcNAc(b1-2)Man(a1-6)]Man(b1-4)GlcNAc(b1-4)GlcNAc
# Summary of the method: as §1
# [13] = target: Fuc(a1-3)[Gal(b1-4)]GlcNAc(b1-2)Man(a1-3)[Fuc(a1-3)[Gal(b1-4)]GlcNAc(b1-2)Man(a1-6)]Man(b1-4)GlcNAc(b1-4)[Fuc(a1-6)]GlcNAc
# Summary of the method: as §1
# [14] = target: Gal(a1-3)Gal(b1-4)[Fuc(a1-3)]GlcNAc
# Summary of the method: as §1
# [15] = target: Gal(a1-4)Gal(b1-3)GlcNAc(b1-2)Man(a1-3)[Gal(a1-4)Gal(b1-3)GlcNAc(b1-2)Man(a1-6)]Man(b1-4)GlcNAc(b1-4)GlcNAc
# Summary of the method: as §1
# [16] = target: Gal(a1-4)Gal(b1-4)GlcNAc(b1-3)Gal(b1-4)Glc
# Summary of the method: as §1
# Gal(b1-2)Gal = target: Gal(b1-2)Gal
# Summary of the method: as §1
# [17] = target: Gal(b1-4)GlcNAc(b1-2)Man(a1-3)[Gal(b1-4)GlcNAc(b1-2)][GlcNAc(b1-4)]Man(b1-4)GlcNAc(b1-4)GlcNAc
# Summary of the method: as §1
# [18] = target: Gal(b1-4)GlcNAc(b1-3)Gal(b1-4)Glc
# Summary of the method: as §1
# [19] = target: Gal(b1-4)GlcNAc(b1-3)Gal(b1-4)[Fuc(a1-3)]GlcNAc(b1-3)Gal(b1-4)[Fuc(a1-3)]GlcNAc
# Summary of the method: as §1
# Gal3S(b1-4)Glc = target: Gal3S(b1-4)Glc
# Summary of the method: as §1
# [20] = target: GalNAc(a1-3)GalNAc(b1-3)Gal(a1-4)Gal(b1-4)Glc
# Summary of the method: as §1
# [21] = target: GalNAc(b1-3)Gal(a1-6)Gal(b1-4)Glc
# Summary of the method: as §1
# GalNAc(b1-6)GalNAc = target: GalNAc(b1-6)GalNAc
# Summary of the method: as §1
# [22] = target: Glc(a1-4)Glc(a1-4)Glc(a1-4)Glc
# Summary of the method: as §1
# [23] = target: GlcNAc(a1-4)Gal(b1-4)GlcNAc(b1-3)Gal(b1-4)GlcNAc
# Summary of the method: as §1
# GlcNAc(b1-4)GlcNAc = target: GlcNAc(b1-4)GlcNAc
# Summary of the method: as §1
# [24] = target: GlcNAc(b1-4)GlcNAc(b1-4)GlcNAc(b1-4)GlcNAc(b1-4)GlcNAc
# Summary of the method: as §1
# Kdn(a2-3)Gal(b1-4)GlcNAc = target: Kdn(a2-3)Gal(b1-4)GlcNAc
# Summary of the method: as §1
# [25] = target: Kdn(a2-3)Gal(b1-4)[Fuc(a1-3)]GlcNAc
# Summary of the method: as §1
# [26] = target: Man(a1-2)Man(a1-3)[Man(a1-2)Man(a1-6)]Man
# Summary of the method: as §1
# [27] = target: Man(a1-2)Man(a1-6)[Man(a1-3)]Man(a1-6)[Man(a1-2)Man(a1-2)Man(a1-3)]Man
# Summary of the method: as §1
# Man(a1-3)[Man(a1-6)]Man = target: Man(a1-3)[Man(a1-6)]Man
# Summary of the method: as §1
# [28] = target: Man(a1-3)[Man(a1-6)]Man(a1-6)[Man(a1-3)]Man
# Summary of the method: as §1
# Neu5Ac(a2-3)Gal = target: Neu5Ac(a2-3)Gal
# Summary of the method: as §1
# [29] = target: Neu5Ac(a2-3)Gal6S(b1-4)GlcNAc
# Summary of the method: as §1
# [30] = target: Neu5Ac(a2-6)GlcNAc(b1-4)GlcNAc
# Summary of the method: as §1
# [31] = target: Neu5Ac(a2-8)Neu5Ac(a2-8)Neu5Ac
# Summary of the method: as §1
# [32] = target: Neu5Ac(a2-8)Neu5Ac(a2-8)Neu5Ac(a2-3)Gal(b1-4)Glc
# Summary of the method: as §1
# [33] = target: Neu5Ac9Ac(a2-3)Gal(b1-3)GlcNAc
# Summary of the method: as §1
# [34] = target: Neu5Gc(b2-6)Gal(b1-4)GlcNAc
# Summary of the method: as §1
binder,measurement,setting,value
B1,glycan array binding signal (z-score),[1],0.289
same,glycan array binding signal (z-score),[2],-0.443
same,glycan array binding signal (z-score),[3],-0.053
same,glycan array binding signal (z-score),[4],2.62
same,glycan array binding signal (z-score),[5],5.67
same,glycan array binding signal (z-score),[6],0.251
same,glycan array binding signal (z-score),[7],-1.17
same,glycan array binding signal (z-score),[8],-0.649
same,glycan array binding signal (z-score),[9],0.499
same,glycan array binding signal (z-score),[10],2.46
same,glycan array binding signal (z-score),[11],0.028
same,glycan array binding signal (z-score),[12],2.78
same,glycan array binding signal (z-score),[13],-0.169
same,glycan array binding signal (z-score),[14],-0.404
same,glycan array binding signal (z-score),[15],3.06
same,glycan array binding signal (z-score),[16],-0.099
same,glycan array binding signal (z-score),Gal(b1-2)Gal,0.34
same,glycan array binding signal (z-score),[17],1.19
same,glycan array binding signal (z-score),[18],-0.67
same,glycan array binding signal (z-score),[19],0.322
same,glycan array binding signal (z-score),Gal3S(b1-4)Glc,-0.636
same,glycan array binding signal (z-score),[20],1.04
same,glycan array binding signal (z-score),[21],2.89
same,glycan array binding signal (z-score),GalNAc(b1-6)GalNAc,0.114
same,glycan array binding signal (z-score),[22],0.478
same,glycan array binding signal (z-score),[23],1.53
same,glycan array binding signal (z-score),GlcNAc(b1-4)GlcNAc,0.682
same,glycan array binding signal (z-score),[24],1.18
same,glycan array binding signal (z-score),Kdn(a2-3)Gal(b1-4)GlcNAc,1.53
same,glycan array binding signal (z-score),[25],0.816
same,glycan array binding signal (z-score),[26],0.09
same,glycan array binding signal (z-score),[27],0.585
same,glycan array binding signal (z-score),Man(a1-3)[Man(a1-6)]Man,-0.232
same,glycan array binding signal (z-score),[28],0.157
same,glycan array binding signal (z-score),Neu5Ac(a2-3)Gal,0.478
same,glycan array binding signal (z-score),[29],2.5
same,glycan array binding signal (z-score),[30],-1.37
same,glycan array binding signal (z-score),[31],1.11
same,glycan array binding signal (z-score),[32],2.79
same,glycan array binding signal (z-score),[33],2.73
same,glycan array binding signal (z-score),[34],-1.1
